# Experimental data reported in PubChem BioAssay (EPA / NIEHS).
# Activity calls are given as the source filed them. How the source made its calls: active means hit-call score of the fitted dose curve at least 0.9, where 1 is the maximum; inactive means score below 0.9.
# Assays:
# [1] = read-out: Cyclin D2 (CCND2), CCND2 (gene 894); test: LTEA_HepaRG_CCND2: Life Technologies and Expression Analysis (LTEA) Assay for Cyclin D2 (CCND2) using HepaRG (AID 2283449); details: mRNA level, 48 h; actives raise or lower the signal;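 further: CCND2 transcript measured by TaqMan qRT-PCR and normalised to three housekeeping genes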
# In short: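 Chemicals in 0.5% DMSO, eight half-log concentrations from 100 uM top, were applied in duplicate for 48 h to human HepaRG cells in serum-free induction medium. CCND2 mRNA by TaqMan qRT-PCR, normalised to ACTB/GAPDH/POLR2A; bidirectional fit versus DMSO.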
# [2] = read-out: Cyclin Dependent Kinase Inhibitor 1A (CDKN1A), CDKN1A (gene 1026); test: LTEA_HepaRG_CDKN1A: Life Technologies and Expression Analysis (LTEA) Assay for Cyclin Dependent Kinase Inhibitor 1A (CDKN1A) using HepaRG (AID 2283450); details: mRNA level, 48 h; actives raise or lower the signal
# In short: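 Gain or loss of CDKN1A transcript is scored by bidirectional fitting against 0.5% DMSO vehicle. Human HepaRG cultures receive chemicals for 48 h across an 8-point series peaking at 100 uM; expression comes from qRT-PCR.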
# [3] = read-out: Cyclin D1 (CCND1), CCND1 (gene 595); test: LTEA_HepaRG_CCND1: Life Technologies and Expression Analysis (LTEA) Assay for Cyclin D1 (CCND1) using HepaRG (AID 2283451); details: mRNA level, 48 h; actives raise or lower the signal;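 on AC50: TaqMan qRT-PCR transcript level normalised to ACTB GAPDH and POLR2A housekeeping genes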
# In short: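 Expression change is measured by qRT-PCR in HepaRG cells after 48 h treatment across eight concentrations topping at 100 uM, with duplicate wells and DMSO (0.5%) serving as baseline for bidirectional fitting.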
# [4] = read-out: catalase (CAT), CAT (gene 847); test: LTEA_HepaRG_CAT: Life Technologies and Expression Analysis (LTEA) Assay for catalase (CAT) using HepaRG (AID 2283452); details: mRNA level, 48 h; actives raise or lower the signal;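 on AC50: TaqMan qRT-PCR signal normalized to ACTB GAPDH and POLR2A housekeeping genes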
# In short: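 HepaRG cells in serum-free induction medium, 0.5% DMSO vehicle, exposed 48 h in duplicate over 8 half-log concentrations from 100 uM. CAT mRNA measured by qRT-PCR, normalized to ACTB, GAPDH, POLR2A; bidirectional fit versus DMSO.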
# [5] = read-out: flavin-containing dimethylaniline monooxygenases 3 (FMO3), FMO3 (gene 2328); test: LTEA_HepaRG_FMO3: Life Technologies and Expression Analysis (LTEA) Assay for flavin-containing dimethylaniline monooxygenases 3 (FMO3) using HepaRG (AID 2283453); details: mRNA level, 48 h; actives raise or lower the signal
# In short: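 Differentiated HepaRG cells in serum-free induction medium, exposed 48 h in duplicate to 8 half-log concentrations up to 100 uM in 0.5% DMSO. FMO3 mRNA by qRT-PCR, normalized to ACTB, GAPDH, POLR2A; bidirectional fit vs DMSO.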
# [6] = read-out: Cytochrome P450 (CYP1A1), CYP1A1 (gene 1543); test: LTEA_HepaRG_CYP1A1: Life Technologies and Expression Analysis (LTEA) Assay for Cytochrome P450 (CYP1A1) using HepaRG (AID 2283454); details: mRNA level, 48 h; actives raise or lower the signal
# In short: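 Using HepaRG cultures with 0.5% DMSO as vehicle, eight-concentration exposures (max 100 uM) lasted 48 h. Transcript levels were measured by TaqMan qRT-PCR and normalized to ACTB, GAPDH and POLR2A.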
# [7] = read-out: CFLAR gene, CFLAR (gene 8837); test: LTEA_HepaRG_CFLAR: Life Technologies and Expression Analysis (LTEA) Assay for CFLAR gene using HepaRG (AID 2283455); details: mRNA level, 48 h; actives raise or lower the signal
# In short: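 Differentiated HepaRG cells in serum-free induction medium were exposed 48 h in duplicate to eight half-log concentrations up to 100 uM in 0.5% DMSO; mRNA measured by TaqMan qRT-PCR, normalized to ACTB, GAPDH, POLR2A; bidirectional fitting versus DMSO.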
# [8] = read-out: Forkhead box O1 (FOXO1), FOXO1 (gene 2308); test: LTEA_HepaRG_FOXO1: Life Technologies and Expression Analysis (LTEA) Assay for Forkhead box O1 (FOXO1) using HepaRG (AID 2283456); details: mRNA level, 48 h; actives raise or lower the signal
# In short: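 Differentiated HepaRG cells, in serum-free induction medium with 0.5% DMSO, exposed 48 h in duplicate to 8-point half-log series from 100 uM. FOXO1 mRNA measured by TaqMan qRT-PCR, normalized to ACTB, GAPDH, POLR2A; bidirectional fit versus DMSO.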
# [9] = read-out: growth arrest and DNA damage 45 (GADD45A), GADD45A (gene 1647); test: LTEA_HepaRG_GADD45A: Life Technologies and Expression Analysis (LTEA) Assay for growth arrest and DNA damage 45 (GADD45A) using HepaRG (AID 2283458); details: mRNA level, 48 h; actives raise or lower the signal
# In short: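 Cells plated and cultured 48 h, switched to serum-free induction medium, then dosed for 48 h (100 uM top, half-log dilutions, 0.5% DMSO). RNA was isolated and transcript measured by Fluidigm qRT-PCR.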
# [10] = read-out: Forkhead box O3 (FOXO3), FOXO3 (gene 2309); test: LTEA_HepaRG_FOXO3: Life Technologies and Expression Analysis (LTEA) Assay for Forkhead box O3 (FOXO3) using HepaRG (AID 2283459); details: mRNA level, 48 h; actives raise or lower the signal
# In short: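 Differentiated human HepaRG cells, 48 h post-plating, exposed in duplicate for 48 h in serum-free induction medium; 8-point half-log series from 100 uM in 0.5% DMSO. FOXO3 mRNA by TaqMan qRT-PCR, normalized to ACTB/GAPDH/POLR2A; bidirectional fit versus DMSO.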
# [11] = read-out: ABC Transporter (ABCB1), ABCB1 (gene 5243); test: LTEA_HepaRG_ABCB1: Life Technologies and Expression Analysis (LTEA) Assay for ABC Transporter (ABCB1) using HepaRG (AID 2283460); details: mRNA level, 48 h; actives raise or lower the signal
# In short: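 HepaRG cells exposed in duplicate for 48 h in serum-free induction medium to eight half-log concentrations up to 100 uM in 0.5% DMSO. ABCB1 mRNA quantified by qRT-PCR, normalised to ACTB, GAPDH and POLR2A; fitted bidirectionally versus DMSO.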
# [12] = read-out: growth arrest and DNA damage 45 (GADD45B), GADD45B (gene 4616); test: LTEA_HepaRG_GADD45B: Life Technologies and Expression Analysis (LTEA) Assay for growth arrest and DNA damage 45 (GADD45B) using HepaRG (AID 2283461); details: mRNA level, 48 h; actives raise or lower the signal
# In short: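 Human HepaRG monolayers receive chemicals for 48 h at eight half-log concentrations, highest 100 uM, in 0.5% DMSO. Expression is measured by TaqMan qRT-PCR and normalized to ACTB, GAPDH and POLR2A.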
# [13] = read-out: ABC Transporter (ABCC3), ABCC3 (gene 8714); test: LTEA_HepaRG_ABCC3: Life Technologies and Expression Analysis (LTEA) Assay for ABC Transporter (ABCC3) using HepaRG (AID 2283462); details: mRNA level, 48 h; actives raise or lower the signal
# In short: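 Transcriptional change of ABCC3 in HepaRG after 48 h treatment, determined by qRT-PCR normalized to endogenous controls. Concentrations spanned eight half-log steps to 100 uM in 0.5% DMSO.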
# [14] = read-out: ABC Transporter (ABCB11), ABCB11 (gene 8647); test: LTEA_HepaRG_ABCB11: Life Technologies and Expression Analysis (LTEA) Assay for ABC Transporter (ABCB11) using HepaRG (AID 2283463); details: mRNA level, 48 h; actives raise or lower the signal
# In short: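 Differentiated human HepaRG cells in serum-free induction medium, dosed in duplicate for 48 h. Eight-point half-log series from 100 uM in 0.5% DMSO; ABCB11 mRNA by qRT-PCR, normalized to ACTB, GAPDH, POLR2A, fitted bidirectionally versus DMSO.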
# [15] = read-out: ABC Transporter (ABCC2), ABCC2 (gene 1244); test: LTEA_HepaRG_ABCC2: Life Technologies and Expression Analysis (LTEA) Assay for ABC Transporter (ABCC2) using HepaRG (AID 2283464); details: mRNA level, 48 h; actives raise or lower the signal
# In short: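 After plating and 48 h culture, HepaRG medium is replaced with serum-free induction medium and chemicals are added (8 concentrations, max 100 uM, 0.5% DMSO) for 48 h. Total RNA then undergoes qRT-PCR for ABCC2 with housekeeping normalization.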
# [16] = read-out: Broad substrate specificity ATP-binding cassette transporter ABCG2 (Homo sapiens) (UniProt Q9UNQ0); test: LTEA_HepaRG_ABCG2: Life Technologies and Expression Analysis (LTEA) Assay for ABC Transporter (ABCG2) using HepaRG (AID 2283465); details: mRNA level, 48 h; actives raise or lower the signal
# In short: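 Differentiated HepaRG cells were exposed for 48 h in serum-free induction medium to 8 half-log concentrations, top 100 uM, in 0.5% DMSO. ABCG2 mRNA was measured by qRT-PCR, normalized to ACTB, GAPDH and POLR2A, with bidirectional fitting versus DMSO.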
# [17] = read-out: ATP-citrate lyase (ACLY), ACLY (gene 47); test: LTEA_HepaRG_ACLY: Life Technologies and Expression Analysis (LTEA) Assay for ATP-citrate lyase (ACLY) using HepaRG (AID 2283466); details: mRNA level, 48 h; actives raise or lower the signal
# In short: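 Differentiated HepaRG cells exposed 48 h in serum-free induction medium to eight half-log concentrations up to 100 uM in 0.5% DMSO, duplicates. Transcript measured by Fluidigm TaqMan qRT-PCR, normalized to ACTB, GAPDH, POLR2A; bidirectional fit versus DMSO.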
# [18] = read-out: Peroxisomal acyl-coenzyme A oxidase 1 (ACOX1) gene, ACOX1 (gene 51); test: LTEA_HepaRG_ACOX1: Life Technologies and Expression Analysis (LTEA) Assay for Peroxisomal acyl-coenzyme A oxidase 1 (ACOX1) gene using HepaRG (AID 2283467); details: mRNA level, 48 h; actives raise or lower the signal
# In short: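 HepaRG cells, plated 48 h then switched to serum-free induction medium, were exposed in duplicate for 48 h to 8-point half-log concentrations up to 100 uM in 0.5% DMSO. ACOX1 mRNA was measured by qRT-PCR, normalized to ACTB/GAPDH/POLR2A, and fitted bidirectionally versus DMSO.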
# [19] = read-out: Alkaline Phosphatase, Placental (ALPP) gene, ALPP (gene 250); test: LTEA_HepaRG_ALPP: Life Technologies and Expression Analysis (LTEA) Assay for Alkaline Phosphatase, Placental (ALPP) gene using HepaRG (AID 2283468); details: mRNA level, 48 h; actives raise or lower the signal
# In short: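 Using human liver HepaRG cells, chemicals are tested in duplicate over 48 h at half-log concentrations topping at 100 uM; phenobarbital 1 mM serves as induction control. ALPP mRNA change by qRT-PCR, bidirectional fit against vehicle.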
# [20] = CEETOX_H295R_TESTO: CeeTox H295R High-throughput Steroidogenesis Assay for Testosterone (TESTO) (AID 2283457); details: actives raise or lower the signal
# In short: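 Steroidogenesis in H295R cells following OECD 456 with minor changes; 48 h exposure. Medium testosterone by HPLC-MS/MS, DMSO as baseline, with MTT viability run in parallel.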
# Broad substrate specificity ATP-binding cassette transporter ABCG2 (Homo sapiens), sequence (Q9UNQ0 whole entry, looked up): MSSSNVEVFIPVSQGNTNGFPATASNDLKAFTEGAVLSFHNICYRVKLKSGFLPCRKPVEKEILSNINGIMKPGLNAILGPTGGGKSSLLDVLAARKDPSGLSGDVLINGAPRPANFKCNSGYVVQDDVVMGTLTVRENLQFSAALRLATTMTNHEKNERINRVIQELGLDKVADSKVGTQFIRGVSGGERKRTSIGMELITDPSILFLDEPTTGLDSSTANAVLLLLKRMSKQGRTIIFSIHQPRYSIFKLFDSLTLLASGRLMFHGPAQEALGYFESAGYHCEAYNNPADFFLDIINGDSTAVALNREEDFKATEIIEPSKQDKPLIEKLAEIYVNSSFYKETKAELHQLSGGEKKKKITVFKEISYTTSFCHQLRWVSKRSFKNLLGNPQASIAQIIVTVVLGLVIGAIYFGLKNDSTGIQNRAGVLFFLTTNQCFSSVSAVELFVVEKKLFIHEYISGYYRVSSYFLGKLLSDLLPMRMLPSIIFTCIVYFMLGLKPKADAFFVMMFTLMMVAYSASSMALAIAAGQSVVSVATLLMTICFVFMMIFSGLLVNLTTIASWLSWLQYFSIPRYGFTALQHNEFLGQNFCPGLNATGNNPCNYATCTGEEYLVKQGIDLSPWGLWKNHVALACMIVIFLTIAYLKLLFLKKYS
structure (smiles),measurement,setting,value
O=C(c1ccc(OCCN2CCCCC2)cc1)c1c(-c2ccc(O)cc2)sc2cc(O)ccc12,outcome,[1],inactive
same,outcome,[2],inactive
same,AC50,[3],96.1 µM (active)
same,AC50,[4],50 µM (active)
same,AC50,[5],72.3 µM (active)
same,outcome,[6],inactive
same,AC50,[7],65.4 µM (active)
same,AC50,[8],86 µM (active)
same,outcome,[9],inactive
same,outcome,[10],inactive
same,AC50,[11],72.7 µM (active)
same,AC50,[12],92.8 µM (active)
same,AC50,[13],50 µM (active)
same,AC50,[14],7.18 µM (active)
same,AC50,[15],84.8 µM (active)
same,outcome,[16],inactive
same,outcome,[17],inactive
same,AC50,[18],68.6 µM (active)
same,outcome,[19],inactive
CC(=N[Si](C)(C)C)O[Si](C)(C)C,outcome,[20],inactive
OCCCO,outcome,[20],inactive
C=C(C)C(N)=O,outcome,[1],inactive
same,outcome,[2],inactive
same,outcome,[3],inactive
same,outcome,[4],inactive
same,outcome,[5],inactive
same,AC50,[6],50 µM (active)
same,outcome,[7],inactive
same,outcome,[8],inactive
same,outcome,[9],inactive
same,outcome,[10],inactive
same,outcome,[11],inactive
same,outcome,[12],inactive
same,outcome,[13],inactive
same,outcome,[14],inactive
same,outcome,[15],inactive
same,outcome,[16],inactive
same,outcome,[17],inactive
same,outcome,[18],inactive
same,outcome,[19],inactive
C#C[C@]1(O)CC[C@H]2[C@@H]3CCc4cc(O)ccc4[C@H]3CC[C@@]21C,outcome,[1],inactive
same,outcome,[2],inactive
same,outcome,[3],inactive
same,outcome,[4],inactive
same,outcome,[5],inactive
same,outcome,[6],inactive
same,outcome,[7],inactive
same,outcome,[8],inactive
same,outcome,[9],inactive
same,outcome,[10],inactive
same,outcome,[11],inactive
same,outcome,[12],inactive
same,outcome,[13],inactive
same,outcome,[14],inactive
same,outcome,[15],inactive
same,outcome,[16],inactive
same,outcome,[17],inactive
same,outcome,[18],inactive
same,outcome,[19],inactive
COC(=O)c1ccc(C(=O)OC)cc1,outcome,[1],inactive
same,outcome,[2],inactive
same,outcome,[3],inactive
same,outcome,[4],inactive
same,outcome,[5],inactive
same,AC50,[6],65.1 µM (active)
same,outcome,[7],inactive
same,outcome,[8],inactive
same,outcome,[9],inactive
same,outcome,[10],inactive
same,outcome,[11],inactive
same,outcome,[12],inactive
same,outcome,[13],inactive
same,outcome,[14],inactive
same,outcome,[15],inactive
same,outcome,[16],inactive
same,outcome,[17],inactive
same,outcome,[18],inactive
same,outcome,[19],inactive
